Results as given in PubChem BioAssay (NCATS).
Inconclusive results are not listed. A number with no mark means an inactive call. Active and inactive are the calls of the source. Calls follow the shape of the dose curve; as a rule, active = well fitted inhibition curve with a large enough effect; inconclusive = small, poorly fitted or top-dose-only effect; inactive = flat fitted curve, though single readings scatter.

Test: P-glycoprotein substrates identified in KB-8-5-11 adenocarcinoma cell line, qHTS therapeutic library screen (AID 1346987); also: nearly all actives have a fitted effect of over 65% in size
Details: KB-8-5-11 (P-gp overexpressing) viability, CellTiter-Glo, 72 h; series mostly up to 44.5 µM; activity change, negative = cytotoxicity: at the top concentration
How it was run: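 P-gp-mediated resistance screen: KB-8-5-11 cells treated 72 h with compounds in dose-response. CellTiter-Glo viability.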
% is scaled to controls: 0 for no effect and ±100 for the full control effect; potency is read from the fitted curve at half-maximal effect.

Row | Compound | activity change, negative = cytotoxicity | Potency | outcome
1 | CC1CCCC(=O)CCC/C=C/c2cc(O)cc(O)c2C(=O)O1 (stereo not given) | 3.42% | – | –
2 | O=C(OC[C@H]1O[C@@H](Oc2ccc(O)cc2CO)[C@H](O)[C@@H](O)[C@@H]1O)c1ccccc1 | -8.99% [at 17.3 µM] | – | –
3 | CC[C@@]1(O)C(=O)OCc2c1cc1n(c2=O)Cc2cc3c(OC)cccc3nc2-1 | – | 805 nM (active) | –
4 | CC(=O)OC[C@]12C[C@H](O)C(C)=C[C@H]1O[C@@H]1[C@H](O)[C@@H](O)[C@@]2(C)[C@]12CO2 | – | 4040 nM (active) | –
5 | CC[C@H]1C[C@@H]2CC[C@@H](O2)[C@@H](C)C(=O)O[C@H](CC)C[C@H]2CC[C@H](O2)[C@H](C)C(=O)O[C@@H](C)C[C@@H]2CC[C@@H](O2)[C@@H](C)C(=O)O[C@H](CC)C[C@H]2CC[C@H](O2)[C@H](C)C(=O)O1 | – | 968 nM (active) | –
6 | CC(=O)OC[C@]12C[C@H](O)C(C)=C[C@H]1O[C@@H]1[C@H](O)[C@@H](OC(C)=O)[C@@]2(C)[C@]12CO2 | – | 14.3 nM (active) | –
7 | CO[C@H]1[C@H](O)[C@H](O[C@H]2CC[C@]3(C=O)C4CC[C@]5(C)[C@H](C6=CC(=O)OC6)CC[C@]5(O)C4CC[C@@H]3C2)O[C@@H](C)[C@@H]1O (stereo not given in full) | – | 25.2 nM (active) | –
8 | C[C@H]1O[C@@H](n2cnc3c(N)ncnc32)C[C@@H]1O | – | – | inactive
9 | CO[C@H]1[C@@H](O)[C@@H](C)O[C@@H](O[C@@H]2C=C3C(OC(C)=O)CC4(O)C(CC[C@]5(C)[C@@H](C6=CC(=O)OC6)CC[C@]45O)[C@@]3(C)CC2)[C@@H]1O (stereo not given in full) | – | 193 nM (active) | –
10 | CN(C)c1cc2c(cc1Sc1nc3c(N)nccc3n1CCNCC(C)(C)C)OCO2 | – | 517 nM (active) | –
